Among all 53,000 sequences or so, about 3,700 (7%) were called active.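 How the source made its calls: active means gene knockdowns whose robust z-score for IL-1 alpha signal is at least 2 or at most -2, so actives lie on both sides; inactive means the rest.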 The sample as a whole holds a higher share of actives than the screen did.
Assay: Components of the Cytosolic LPS Sensing Pathway: Gene Identification via Genome-wide siRNA Screen;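 further: robust z of the log signal after scaling to non-targeting control siRNA wells of the plate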
Settings: RAW264.7 macrophages, IL-1a HTRF, actives lie on both sides, screened at 100 nM (by protocol), cells primed 5 h with Pam3CSK4 first
In short: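 Mouse macrophage line RAW264.7 is transfected with siRNA (100 nM final), grown 48h, primed with TLR ligand Pam3CSK4 5 h and given intracellular LipidA 24 h. IL-1a in supernatant is read by HTRF and viability by luminescence.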

z-score, active:
GCUCCUAGUGUUUUUGUGGTT against Rplp0 -2.91
GGAGGAUGAUGAGGAGGAUTT against Ppp1r1b 2.35
GGUGAGGUAGGUUACUCAGTT against Reps1 -2.16
CCUUAUUUUACGGAACUGCTT against Olfr1018 2.11
GGCCGUCACUACUCUGAAATT against Mgst2 -2.29
GGAAGUUAGUUUCGUUUUATT against Rprd1b 2.03
GCUGAAUACAACGUGAGAUTT against Tdh -4.05
CGCCAAAAGUUCUUGCCAUTT against Olfr618 -2.02
GGUCUGAGCCUUGUCUUUATT against Pdx1 2.92
GCUUCCUACCAUGAUGGUCTT against Otol1 2.13
GGUGGCACUCUUUCAGAUCTT against Dennd1a 2.08
GAGAGGGCAUAAUGGUUUUTT against H3c3 4.58
CCAAUGCAAGUGCUACAGUTT against Zfp277 -2.64
GGUCUAUUUGACCUCUUAATT against Bcl2l13 2.22
GGAUAUCUUCAUAUUGGUGTT against Ces1f 4
GGAGGAAAAUGAUGGAGAGTT against Lysmd1 2.28
GGUAACGAUGCUGGAAUUCTT against Sdcbp 4.37
GGAUUUUACAUUUCUACACTT against Tmprss15 2.14
GGGAAAAUAUCAGCUCAAUTT against D930048N14Rik -2.63
GGCCAUUGGACACAGAAUCTT against Rpl35a 2.28

z-score, inactive:
GGAAGACCUUGUGUUUGCATT against Mmp13 -0.692
GGAAUAUUGGUUGUGAUGATT against Ralb -0.197
GCCACGAGUUCUUUGAAGCTT against Ubxn6 -0.15
GCCUAUGUAAAUAGUGCUGTT against Mt3 0.549
GGUUCUGGAAGUGAAGGUGTT against Prg2 -0.00973
GGCACCAUCUACGACUAUGTT against Gpx5 -0.649
GGACCGGUGUCUAAUCAGCTT against Capn10 1.75
CCUUGAUGCUCGUAGGAAGTT against Efr3a -1.11
GGAGCAACACUUGCGUACUTT against Ccnq 1.32
CGCAGAUGAUUAAGUUGGUTT against Olfr1000 0.961
CCCAGUAAUAUGAAAAGAGTT against Gucy2f -0.408
GCAGUUCAUGUCCUGAAUATT against Olfr308 -1.49
GGCAUCUGACGAUAAUGAUTT against Lman2l -0.337
GCUAAUAGUCAUUAAACUGTT against Zfp2 1.76
CCGACACGUUCUCAAUGUCTT against Gss -0.496
GGACAAUGGGAGCUAUCGATT against Gpld1 -1.73
GGAGGCCAAGCAGAAAGAGTT against Kars 0.184
GCGAGUGUAUGCUUGAGAATT against Hspa12b 1.01
GGCUUGCUUUGCUUCCCUUTT against Med28 -1.24
GGAGCUGAGGAAUUGAUCCTT against Pudp -1.97
CGCCUUAAACGAAGCUGCUTT against 1700034E13Rik -1.28
GGUUAGGCACAAAUAAGUUTT against B230206H07Rik 1.08
CCAGGAAUCUAGAUAAUAGTT against BC031181 -1.05
GGGUGUGAAGUCAUGGUAUTT against Trmt9b 0.503
GCAGAUACCAUGAUACAGUTT against Med20 -0.154
CGGUACAAGCUAGACCUCATT against Mettl26 0.493
GGUGUUCAAAAAGUUUAACTT against Zswim1 1.02
GGAGAUAAAUCCUUUGCAUTT against Zfp119a 1.74
GCAACAAAUCAGAUUUGACTT against Dhdh 0.246
GGAACAGUUCCUUGUGGUUTT against Uqcrh 0.935
GGAAUACAGAUUUUUCAGATT against Frmd6 -1.15
GGUCAGAAAAGUAUGUUGGTT against Naip5 0.208
GUAUGAACCUAACACAUUCTT against Vmn1r188 0.493
UCAACAGGGCUGAUAUCCCTT against Acsl5 -1.61
CCGAGUUCGGGUAUCUUGGTT against Grwd1 -0.885
GGAUUUCACAGUCAAAAUUTT against Insrr -0.825
GCUGCAUCGAAAAACUCAGTT against Mycbp2 -0.564
GGCUAUCAUGAACUUGGAUTT against Gpd2 -0.57
GGCUAUGCACUACUCAUUGTT against Galk1 -0.607
CCUUCCUCGUGAUUCGCUATT against Lman2l -0.461
GGACCUCAACAUCCAGAGATT against Sema6b -0.217
GCAGCAUAGAGACUAAAUCTT against Usp17la 0.604
GGAAGUUUGAGUUUGAGCUTT against Fbxl21 1.79
CGUAUUAUCUGAGUGAACATT against Fth1 -0.974
GGAUUCACACAGAGGUAAATT against Zfp169 -0.215
GGAGAUGAACAAGGACCUATT against Apoa1 0.717
GCAAUGUCGCCAAACGUAATT against Ikzf1 0.457
GGGUCAUCCACUUUGUCAGTT against Fam177a -0.584
GCUCAACAGGCUCAACUACTT against Cndp2 0.492
CCAAGUUAGUGGAUGAAUGTT against Ugt2b35 -0.555
GGCAUUUUCACAAAAGACUTT against Rab23 -1.43
GCGACUACAAGGAUACCCUTT against Krt71 0.169
CCCAUCUCACUAUUUAAUATT against Lrrc3b -1.23
AAGGUCGUUUACAUGAACATT against Fbxw20 1.19
GGUUUUUCUGAGUUUCCGUTT against Il4i1 -1.03
CCUAUGAGGAGGUACUAAATT against Itih1 -0.0512
GCCAAUUUUGAACCACUACTT against Itga8 -0.56
GGACCUUUAAAGCUAAGCUTT against Ccn5 -1.4
GGUCCUCUCAGACAUGAAGTT against Pagr1a -0.237
GCUGAUUAGCCAUGUAAUUTT against Cebpg -0.481
GGAAUCUAUGAACAUGUUUTT against Pcdh12 -0.433
CCCAAGAAUUGGAUUCCAGTT against Lta -0.528
GGAUCCAGACACCUCAAGATT against Vxn 0.702
UGACUUUUGGACACGAGGCTT against Trim15 -0.159
GGAUGAGCUGAGGAAAUCCTT against Psd2 -0.535
GCAACAACGAGUCAUGGCUTT against Plcd1 -0.502
GGCCAAGGUCAAUAACUCCTT against Rfc1 -0.755
GAUUGUCACCACCUUAAGATT against Chchd5 -0.964
GGAGAAAGGUUUUGUUAUGTT against Gtf2h2 1.5
CCUGAACAUAAAGUUUACUTT against Catsper4 0.209
GGAGAACACCAAAAAGGGCTT against Uncx -1.26
GGUCAAUAUUCUUAUGUCCTT against S1pr3 0.245
GCGUGUCCUAUAGCAUCUGTT against Cela1 -0.106
CCUCCUAAGGAUGAAGAUUTT against Calml4 0.654
GCUAUUGGUGCUUCAGUCCTT against Rtel1 -0.458
GGCUGAGAAUGCAAGAAUGTT against Krt32 -0.446
GGUCCCAUAUACCAGAUCUTT against Slc3a1 1.63
CCAAUAACUCUAAAUAGGCTT against Trhr 0.308
CCUAGAUUCUCCAAACUAATT against D630029K05Rik -0.238
GGAAGUAGAUUUGAAGUUGTT against Btbd35f1 0.256
CCGAUUGAAUUACUCAGCATT against Bcas2 0.226
CCACGACGUACAUCCAUAATT against Tmem181a -1.02
CGAAAAAAAUCCAAGUCAATT against Akap12 -0.28
GGCCUUGUAAAUUAUGCAUTT against Klhl23 0.61
GGAUGCUUUACCAAAUGAATT against Slc44a3 0.147
GGCGAAUUGUAUUUGAAAGTT against Lactb 0.686
GCAUCUCUCUACCAUUGACTT against Frmd8 0.538
GCACUGUUCUCAAAGUUAATT against Ddx3x -0.248

Reference: PubChem BioAssay AID1508600 (Functional Genomics Laboratory (NCATS/FGL), 2020)
